From PubChem BioAssay (NCATS) come the findings set out here.

SMILES strings stand for the structures. Results filed as inconclusive are left out. Where a call stands in place of a potency, no number is given. Activity calls are given as the source filed them. Calls follow the shape of the dose curve; as a rule, active = well fitted cell-killing curve with a large enough effect; inconclusive = small, poorly fitted or top-dose-only effect; inactive = flat fitted curve, though single readings scatter.

A short description of this test: Cell Viability - Mesenchymal (AID 546).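 Also: cells exposed to compound for 40 hours before reading.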 Conditions: mesenchymal cells viability, qHTS; series mostly up to 91.7 µM. From the text: NIH Chemical Genomics Center [NCGC]
NIH Molecular Libraries Screening Centers Network [MLSCN]
National Institutes of Environmental Health Sciences [NIEHS]
National Toxicology Program [NTP]
We have developed a 1536-well cell-based assay for quantitative high throughput screening (qHTS) against a number of cell lines to determine in vitro cytotoxicity of small molecules. This particular assay uses the kidney mesenchymal cell line which is derived from normal human renal glomeruli.
NCGC Assay Protocol Summary:
The CellTiter-Glo luminescent cell viability assay (Promega) is a homogeneous method to measure the number of viable cells in culture. The end point readout of this assay is based on quantitation of intracellular ATP, an indicator of metabolic activity, using the luciferase reaction. Luciferase catalyzes the oxidation of beetle Luciferin to oxyluciferin and light in the presence of ATP. The luminescent signal is proportional to amount of ATP present.
Using the CellTiter-Glo luminescent cell viability assay, the amount of cellular ATP was measured in the kidney mesenchymal cell line with complete culture medium following compound treatment for 40 hours. The assay was performed in opaque white Kalypsys 1536-well plates. In the screen, tamoxifen and doxorubicin were used as positive controls. Library compounds were measured for their ability to cause acute toxicity in the cell line, as reflected by a decrease in intracellular ATP levels, in a concentration-dependent manner. […] AC50 values were determined from concentration-response data modeled with the standard Hill equation.
qHTS protocol for CellTiter Glo kidney mesenchymal cells cellular assay
[Step] [Parameter] [Value] [Description]
1. Reagent; 5 uL; 1000 kidney mesenchymal cells/well
2. Time; 5 hr; 37 °C incubation
4. Controls; 23 nL; Tamoxifen 0.34 uM to 100 uM & Doxorubicin 0.02 nM to 100 uM
5. Time; 40 hr; 37 °C incubation
6. Reagent; 5 uL; CellTiter Glo reagent
7. Time; 20 min; Room Temperature
8. Detection; Luminescence; Viewlux plate reader
Keywords: cell viability, cytotoxicity, Kidney mesenchymal cell line, luminescence, NTPHTS, NTPHTS_NCGC, NIEHS, EPA, DSSTox, MLSMR, MLSCN, NIH Roadmap, qHTS, NCGC
(In general: qHTS replaces the single test concentration by a dilution series.)
`N#CCc1ccccc1[N+](=O)[O-]`: the Potency entry is “inactive”.
For `Cc1ccc(C)cc1`, the Potency result was “inactive”.
Then `C=Cc1ccc(C=C)cc1`, with “inactive”.
For the compound `Cc1ccc(N(C)C)cc1`, the Potency entry is “inactive”.
Take `COc1cccc2sc(N)nc12`: the Potency entry was “inactive”.
Turning to `COc1ccc(N)c(C)c1`, the Potency result was “inactive”.
In the case of `Cc1ccccc1C#N`, the Potency entry was “inactive”.
Regarding `C/C=C1\CC2C=CC1C2` (stereo not given), the Potency result is “inactive”.
With `Nc1cccc(C(F)(F)F)c1`, the Potency result is “inactive”.
For the compound `CSCCC=O`, the Potency result is “inactive”.
As to `CC(C)=CCl`, the Potency result was “inactive”.
In the case of `CC(=C/C=C/C(C)=C/C=C/C=C(C)/C=C/C=C(C)/C=C/C(=O)O)/C=C/C(=O)O`, the Potency entry was “inactive”.
As for `CC(C)=CCC/C(C)=C/C=O`, the Potency result is “inactive”.
In the case of `Nc1ccc(F)cc1F`, the Potency result was “inactive”.
Then `CSc1ccc(C=O)cc1`, with “inactive”; and `BrC(Br)C(Br)Br`, with “inactive”.
Then `COc1ccc(N=[N+]([O-])c2ccc(OC)cc2)cc1`, with “inactive”.
Regarding `CCCCC(CC)CNCC(CC)CCCC` (stereo not given), the Potency result was “inactive”.
Turning to `CCCCC(CC)COCC1CO1` (stereo not given), the Potency entry is “inactive”.
For `O=C(O)c1ccc(C(=O)O)cc1`, the Potency entry was “inactive”.
To `NS(=O)(=O)O` belongs “inactive”; to `C=CCCCCCC`, “inactive”.
For the compound `CCCCC(CC)CO` (stereo not given), the Potency entry was “inactive”.
On to `CCN(C(=O)N(CC)c1ccccc1)c1ccccc1`, for which the Potency entry was “inactive”.
Take `CC=O`: the Potency entry is “inactive”.
With `O=C(O)c1ccc(Cl)cc1Cl`, the Potency entry was “inactive”.
For `Cc1ccc2oc(=O)ccc2c1`, the Potency result was “inactive”.
As to `CC1CCC2CC1C2(C)C` (stereo not given), the Potency result is “inactive”.
In the case of `CCCCCCC(=O)O`, the Potency entry was “inactive”.
Regarding `CCCCCCCCN`, the Potency entry was “inactive”.
Then `O=C(O)CNC(=O)c1ccc(CO)o1`, with “inactive”; and `CC(C)CO`, with “inactive”; and `C[C@@H]1O[C@@H](O[C@@H]2[C@@H](O)[C@H](OCCc3ccc(O)c(O)c3)O[C@H](CO[C@@H]3O[C@H](CO)[C@@H](O)[C@H](O)[C@H]3O)[C@H]2OC(=O)/C=C/c2ccc(O)c(O)c2)[C@H](O)[C@H](O)[C@H]1O`, with “inactive”.
Regarding `Cc1cccc2ccccc12`, the Potency result was “inactive”.
Then `O=C1OC(=O)c2c(Cl)c(Cl)c(Cl)c(Cl)c21`, with “inactive”; and `O=C(O)c1ccccc1Cl`, with “inactive”; and `FB(F)F`, with “inactive”.
On to `COC(=O)CS`, for which the Potency entry is “inactive”.
Then `CCCCC=O`, with “inactive”.
Then `O=[N+]([O-])c1ccc(CCO)cc1`, with “inactive”.
